Measurements taken from PubChem BioAssay AID1529 (NMMLSC, 2009).
Screen size: about 290,000 compounds; about 4,200 (1.4%) were called active. Many of the other results were omitted from the sample, so actives are more common in it than they were. Unmarked numbers belong to inactive results.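 The calls were made as follows: active = binding response more than 3 SD above or below the average of its plate-row segment, actives on both sides; inconclusive = wells at one plate position flagged as instrument error; inactive = the rest.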

What follows are compounds tested against Mitogen-activated protein kinase kinase kinase 3 (Homo sapiens) (UniProt Q99759) (assay: modulators of MEKK3-MEK5 PB1 binding, primary screen, biochemical, wildtype MEKK3, multiplex bead flow cytometry, Alexa488-MEK5 (AID 1529;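 also: Alexa488 bead fluorescence after subtracting the streptavidin-only scavenger bead signal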)). Details: bead-based flow cytometry, Alexa488-MEK5 binding to MEKK3; at 10 µM; actives lie on both sides; 0 = blocked by unlabeled MEK5, 100 = vehicle.
Chain of Mitogen-activated protein kinase kinase kinase 3 (Homo sapiens) (Q99759 whole entry, looked up): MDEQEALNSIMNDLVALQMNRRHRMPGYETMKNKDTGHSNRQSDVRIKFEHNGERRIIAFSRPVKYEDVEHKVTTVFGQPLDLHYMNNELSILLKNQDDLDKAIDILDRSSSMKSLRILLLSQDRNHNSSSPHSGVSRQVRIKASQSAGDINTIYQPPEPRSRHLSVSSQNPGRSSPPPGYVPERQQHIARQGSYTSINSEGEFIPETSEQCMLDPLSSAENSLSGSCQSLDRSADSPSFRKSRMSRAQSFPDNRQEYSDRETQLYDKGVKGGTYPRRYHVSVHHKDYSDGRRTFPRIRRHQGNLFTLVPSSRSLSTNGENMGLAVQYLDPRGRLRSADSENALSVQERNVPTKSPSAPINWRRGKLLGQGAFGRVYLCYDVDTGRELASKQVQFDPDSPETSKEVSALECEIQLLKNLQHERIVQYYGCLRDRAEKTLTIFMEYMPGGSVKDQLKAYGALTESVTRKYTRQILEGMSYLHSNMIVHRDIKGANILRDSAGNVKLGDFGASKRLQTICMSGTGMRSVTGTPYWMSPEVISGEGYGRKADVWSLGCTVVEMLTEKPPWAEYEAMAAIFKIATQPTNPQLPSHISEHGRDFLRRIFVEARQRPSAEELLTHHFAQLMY

Compound | binding response (% of control)
COCC(C)NC(=O)COc1nncc2ccccc12 (configuration not stated) | 39% [inhibitor] (active)
CCC(C)NC(=O)C1c2ccccc2Oc2ccccc21 (configuration not stated) | 71%
O=C(N/N=C/c1ccc(OCc2ccccc2)cc1)c1ccc(O)cc1 | 119%
O=S(=O)(c1ccccc1)c1nc(Cc2ccccc2)oc1N1CCOCC1 | 98%
CC(C)(C)NC(=O)c1cccc(NC(=O)Cc2ccc(Br)cc2)c1 | 163% (active)
CCn1c(NCCc2ccc(OC)c(OC)c2)nc2c1c(=O)n(C)c(=O)n2C | 103%
CC(=O)c1c(C)oc2ccc(NS(=O)(=O)c3ccccc3)cc12 | 101%
CCOc1cc(NC(=S)NCc2ccco2)c(OCC)cc1NC(=O)c1ccco1 | 105%
CC(=O)Nc1ccc(NC(=O)COc2ccc(-c3ccccc3)cc2)cc1 | 99%
CCOc1ccccc1C1C(C(=O)OC)=CN(C)C=C1C(=O)OC | 102%
FC(F)(F)c1nc(-c2ccccc2)ncc1-c1nnnn1-c1ccccc1 | 48% [inhibitor] (active)
COc1ccc2c(c1)CCNC2Cc1ccc(OC)c(O)c1 (configuration not stated) | 98%
CC1=CC(=C(C#N)c2nc3ccccc3s2)C=C(C)N1c1ccc(F)cc1F | 104%
Cc1ccc(C(=O)N/C(=C/c2ccco2)C(=O)NCCc2c[nH]c3ccccc23)cc1C | 73% [inhibitor] (active)
O=C(Nc1ccccc1N1CCN(C(=O)c2ccccc2)CC1)c1ccco1 | 100%
Cc1ccc(-c2nc3ccccc3[nH]2)cc1NC(=O)c1sc2ccccc2c1Cl | 102%
CCOC(=O)C1Nc2ccc(C(F)(F)F)cc2C2C=CCC12 (configuration not stated) | 99%
COc1cc(C(C)=O)ccc1OC(=O)CN1C(=O)c2ccccc2C1=O | 102%
COc1ccc(CNC(=O)CN(Cc2ccccc2Cl)C(=O)c2csnn2)cc1 | 104%
CCS(=O)(=O)Nc1ccc(C2=NN(C(C)=O)C(c3cccs3)C2)cc1 (configuration not stated) | 55%
O=C(Nc1ccc(S(=O)(=O)N2CCCCCC2)cc1)c1c(F)cccc1F | 101%
CCOC(=O)N1CCN(C(=O)CNC(=O)Cc2ccc(Cl)cc2)CC1 | 99%
N#Cc1ccc(CSc2ncccn2)cc1 | 101%

Compound | binding response (% of control)
O=c1c2ccccc2nnn1CSc1nnnn1-c1ccccc1 | 101%
Cc1cc(C)nc(-n2ncc3c2CC(c2ccc(C(C)C)cc2)CC3=O)n1 (configuration not stated) | 148% (active)
CCC(=O)N1CCN(c2ccccc2NC(=O)COc2cccc(C)c2C)CC1 | 102%
O=C(N/N=C/c1ccccc1O)/C(=C/c1ccccc1)CCO | 108%
O=S(=O)(Nc1ccccc1Br)c1cccs1 | 100%
CC1CN(C(=O)c2ccccc2NS(=O)(=O)c2cccc([N+](=O)[O-])c2)CC(C)O1 (configuration not stated) | 131% (active)
COc1ccc(C)cc1NC(=O)CN(C)S(=O)(=O)c1ccc2c(c1)n(C)c(=O)c(=O)n2C | 101%
OCC[C@H]1C[C@H](O)[C@@H](O)[C@]2(CCCCO2)O1 | 100%
COc1cccc(OC)c1C(=O)Nc1ccc(Cc2ccncc2)cc1 | 147% (active)
CCOC(=O)c1cc2c(nc1NC(=S)Nc1ccccc1)CC(C)(CC)OC2 (configuration not stated) | 128% (active)
Cc1cc(C)cc(NC(=O)CN2C(=O)c3ccccc3C2=O)c1 | 97%
O=C(Nc1cccc(-c2nc3ccccc3[nH]2)c1)c1ccc(C(=O)Nc2cccc(-c3nc4ccccc4[nH]3)c2)cc1 | 63% [inhibitor] (active)
COc1cccc(C(C(=O)NC2CCCC2)N(C(=O)c2ccco2)c2cccc(C(C)=O)c2)c1OC (configuration not stated) | 98%
COc1ccccc1CN1CCCC(N2CCN(c3ccc(F)cc3)CC2)C1 (configuration not stated) | 104%
COc1ccc(/C=C(\NC(=O)c2ccc(OC)c(OC)c2)C(=O)NCCc2c[nH]c3ccccc23)cc1 | 103%
CC1CN(C(=S)Nc2cccc(F)c2)CC(C)O1 (configuration not stated) | 105%
CCO[C@@H]1OC(C(=O)N2CCOCC2)=C[C@H](C)[C@H]1CCCO | 99%
CCCCN1C(=O)/C(=C(/C#N)C(N)=O)c2ccccc21 | 146% (active)
CCOC(=O)CC1C(=O)NCCN1c1nc2c(C)cccn2c(=O)c1/C=C1\SC(=S)N(C(C)CC)C1=O (configuration not stated) | 93%
O=C(NCC1CC1)c1onc(CSc2ccccc2)c1C(=O)NCC1CC1 | 97%
COC(=O)C(C)NC(=O)COc1ccc2ccccc2c1 (configuration not stated) | 98%
COc1cc(OC)c(C(=S)N2CCCC2)cc1OC | 104%
CS(=O)(=O)N(CC(=O)N1CCOCC1)c1cccc(Cl)c1Cl | 102%

Compound | binding response (% of control)
O=c1c(/C=N/O)coc2ccc(Cl)cc12 | 48% [inhibitor] (active)
Cc1ccccc1OCC(=O)Nc1ccc(S(=O)(=O)N2CCOCC2)cc1 | 95%
CCCCc1nnc(NC(=O)CSc2nc(C)cc(=O)[nH]2)s1 | 98%
Cc1[nH]c2ccc(S(N)(=O)=O)cc2c1C | 81% [inhibitor] (active)
CC1(C)C2CC[C@]3(C)C(CC=C4[C@@H]5C[C@@](C)(CO)CC[C@]5(C(=O)O)CC[C@]43C)[C@@]2(C)CC[C@@H]1O (some centres not stated) | 105%
COc1ccc(OCCCCN2CCC(C)CC2)cc1 | 108%
Cc1c(C(=O)N2CCCC2)c(S(=O)(=O)NCC(C)c2ccccc2)c(C)n1C (configuration not stated) | 101%
CCCc1nn(C)c2c(=O)[nH]c(-c3cc(S(N)(=O)=O)ccc3OCC)nc12 | 103%
Cc1cccc(NC(=O)c2cc([N+](=O)[O-])ccc2N2CCN(C)CC2)c1 | 105%
COc1ccc(CNc2nnnn2C)cc1 | 51% [inhibitor] (active)
C/C(=N\Nc1ncc(Cl)cc1Cl)c1ccc(S(=O)(=O)NCc2ccco2)cc1 | 108%
CCOc1cc(C2C(C(=O)OC)=CN(C3CCCC3)C=C2C(=O)OC)cc(Br)c1O | 80% [inhibitor] (active)
CCOC(=O)c1ccc(NC(=O)CNC(=O)c2ccco2)cc1 | 108%
CC1(C)Cc2cccc(OCC(N)=O)c2O1 | 100%
C=CCn1c(=S)sc2c(=O)[nH]c(C)nc21 | 131% (active)
COc1ccc(Cl)cc1NC(=O)CCS(=O)(=O)c1ccc(Br)cc1 | 80% [inhibitor] (active)
CCc1c(C)sc(NC(=O)c2cccs2)c1C(N)=O | 100%
Cc1csc(NC(=O)CSc2ccc(-c3ccc(F)cc3)nn2)n1 | 100%
Cc1nc(-c2ccccc2)sc1C1(C)CC(c2cccnc2)=NO1 (configuration not stated) | 104%
COc1cc(OC)cc(C(=O)OCC(=O)Nc2sccc2C(N)=O)c1 | 97%
CCOC(=O)c1cc2c(ccn2C)n1CC(=O)N1CCC(C)CC1 | 111%
COc1ccccc1/C=C1\SC(=O)N(CCC(=O)N(C)C2CCS(=O)(=O)C2)C1=O (configuration not stated) | 98%
Cc1ccc(-c2noc(CSc3nnc(-c4ccncc4)n3-c3ccc(F)cc3)n2)cc1 | 106%

Compound | binding response (% of control)
CCCOc1ccc(Cl)cc1Nc1nc(NCCO)nc(N2CCCC2)n1 | 108%
COc1ccc(-c2[nH]ncc2CN(C)Cc2c(C)n[nH]c2C)c(OC)c1 | 0% [inhibitor] (active)
CCCC[C@@H]1CN=C(N)N1CCc1cccc(F)c1 | 106%
CCCNC(=O)CCn1nc(-c2ccccc2)c2ccccc2c1=O | 94%
COc1ccc2c(c1)C(=C(C#N)C#N)C(=O)N2CCc1ccccc1 | 96%
CC1(c2nnc(-c3ccncc3)o2)CC(c2cccnc2)=NO1 (configuration not stated) | 101%
COc1ccc(-c2[nH]ncc2CN(C)Cc2cc(C)[nH]n2)c(F)c1 | 102%
CCOC(=O)/C(C#N)=C/c1ccc(N2CCCCC2)cc1 | 99%
NS(=O)(=O)c1ccc(NC(=O)COC(=O)c2ccco2)cc1 | 98%
CCSc1nnc(SCC(=O)NNC(=O)c2ccccc2F)s1 | 101%
CC(c1cccnc1)N(CCN(C)C)C(=O)Nc1ccc(Cl)c(Cl)c1 (configuration not stated) | 96%
CCOC(=O)Cc1csc(NC(=O)CSc2ccc(Br)cc2)n1 | 107%
O=c1c2c(-c3ccccc3)ccnc2[nH]n1-c1ccccc1 | 109%
CCOC(=O)CSc1nnc(CNc2nc(-c3ccccc3)cs2)n1C | 92%
O=C(OCc1cc(Cl)ccc1OC(F)F)c1cccnc1 | 146% (active)
CCOC(=O)N1CCN(C(=O)c2n[nH]c(=O)c3ccccc23)CC1 | 100%
O=C(Cn1cnc([N+](=O)[O-])n1)NCCc1ccccc1 | 102%
CC(NC(=O)c1cc2cc(Cl)ccc2oc1=N)c1ccccc1 (configuration not stated) | 100%
CC(C)(C)NC(=O)Cn1cnc([N+](=O)[O-])n1 | 1% [inhibitor] (active)
CC(=O)c1c(C)oc2ccc(NS(=O)(=O)c3ccc(C(=O)O)cc3)cc12 | 99%
Cc1ccc(SCC(=O)Nc2ncc(C)s2)cc1 | 100%
CCOc1ccc(NC(=O)Nc2cc(C)on2)cc1 | 102%
CC(C)CC(=O)Nc1ccc(Cc2ccncc2)cc1 | 104%
